Only some compounds are listed: those with a hit (about 9.2% of all), similar ones and a draw of the others.
FLuc counter: counter-screen for miR-21 project: firefly luciferase inhibitors or activators; actives 6.9% (n = 360,000); purified FLuc, Km substrates, luminescence inhibition; Potency, µM (top dose mostly 57.5 µM), without a hit: top-dose activity change, negative = inhibition, actives largely listed as inhibitors; P08659;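 note: plate controls were vehicle for no effect and reference inhibitor for full effect; nearly all actives have a fitted effect of over 55% in size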
Target sequence (P08659 whole entry, looked up): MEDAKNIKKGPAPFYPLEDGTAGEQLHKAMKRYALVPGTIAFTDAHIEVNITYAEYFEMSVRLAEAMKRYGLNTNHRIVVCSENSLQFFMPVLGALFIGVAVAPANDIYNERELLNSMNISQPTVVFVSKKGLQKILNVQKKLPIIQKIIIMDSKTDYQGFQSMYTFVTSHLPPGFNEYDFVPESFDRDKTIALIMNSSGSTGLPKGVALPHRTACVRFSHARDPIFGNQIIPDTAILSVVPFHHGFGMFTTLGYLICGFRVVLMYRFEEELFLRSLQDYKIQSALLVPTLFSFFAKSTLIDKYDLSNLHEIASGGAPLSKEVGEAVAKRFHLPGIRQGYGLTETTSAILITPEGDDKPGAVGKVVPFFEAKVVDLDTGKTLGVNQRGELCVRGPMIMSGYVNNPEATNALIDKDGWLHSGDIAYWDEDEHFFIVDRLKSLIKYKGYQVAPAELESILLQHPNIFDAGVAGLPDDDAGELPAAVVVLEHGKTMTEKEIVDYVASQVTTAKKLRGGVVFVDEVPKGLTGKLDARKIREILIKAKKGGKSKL
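Biochemical qHTS of compounds, final roughly 60 µM downward over six points, against 10 nM purified firefly luciferase using Km concentrations of substrates (10 uM D-luciferin, 10 uM ATP) in Tris acetate pH 7.5 buffer; luminescence output.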
ELG1 genotoxic: inducers of genotoxicity in HEK293T ELG1-luciferase cells | HEK293T ELG1-luciferase reporter, luminescence, 16 h | Potency, µM (series often up to 46 µM), without a hit: at the highest dose activity change, positive = activation, most hits filed as activators | actives 1.3% (n = 330,000) | AID 504466; note: % of control where 0% means no effect; nearly all actives have a fitted effect of over 60% in size
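Genotoxic stress is detected as increased luminescence from luciferase-tagged ELG1 in HEK293T cells, measured with ONE-Glo after a 16 hr treatment at 37 °C.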
NPC1 prom act: NPC1 promoter activation; Potency, µM (doses to about 9.22 µM), for the others: at the highest dose activation, most hits filed as activators; actives 2.4% (n = 320,000); Huh7 NPC1 promoter luciferase reporter, 24 h; note: % of control where 0% means no effect; nearly all actives have a fitted effect of over 60% in size
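Stably transfected Huh7 (NPC1 promoter→luciferase), 1500 cells/well in Opti-MEM + 10% FBS, 2 h settle, then compound 24 h at 37 °C. Luminescence after 10 min with Amplite reagent.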
Rab9 promoter act: Rab9 promoter activation | Huh7 Rab9 promoter-luciferase reporter, luminescence, 24 h | Potency, µM (series often up to 9.22 µM), inactives show at the highest dose activation, negative = inhibition, hits mostly activators | actives 2.8% (n = 320,000); note: % of control where 0% means no effect; nearly all actives have a fitted effect of over 60% in size
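Luminescence read-out: Huh7 cells stably expressing Rab9-luciferase, treated 24 h with compound at 37 °C, then lysed with luciferase reagent for 10 min at ambient before reading.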
SMN2 splice up: enhancers of SMN2 splice variant expression | HEK293 SMN2-luciferase splicing reporter, luminescence, 30-36 h | Potency, µM (doses to about 46.1 µM), inactives show at the top dose activity change, positive = activation, usual class: activators | actives 2.8% (n = 210,000) | AID 1458; note: % of control where 0% means no effect; nearly all actives have a fitted effect of over 55% in size
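qHTS luciferase splicing reporter: luminescence rises when SMN2 exon 7 is included in transfected HEK293 cells. Compound exposure lasted 30-36 h at 37C, with 4.5 mM final sodium butyrate as control, followed by a ONE-Glo read.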
ELG1 repair inh: ELG1-dependent DNA repair inhibition; HEK293T ELG1-luciferase reporter, luminescence, 16 h; DNA damage induced by 5-fluorouridine; Potency, µM (top dose mostly 46.1 µM), without a hit: at the highest dose activity change, negative = inhibition, usual class: inhibitors; actives 2.3% (n = 330,000); note: % is set by controls: 0 for no effect and ±100 for the full control effect; nearly all actives have a fitted effect of over 55% in size
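Overnight (16 hr) co-exposure of 2,000 cells/well to 5-fluorouridine and compound at 37 °C preceded detection. Luciferase was quantified via ONE-Glo luminescence; loss of signal denotes inhibition.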
The depositor's hits bear a star; [ ] = dose if it differs, or a comment. Calls come from the whole dose curve; as a rule, active = well fitted curve in the direction sought with a large enough effect; inconclusive = small, poorly fitted or top-dose-only effect, or another doubt; inactive = no such curve, though single readings can be large; an effect the other way counts as inactive or inconclusive. Potency is the fitted concentration of half-maximal effect.

For COc1ccc([N+](=O)[O-])cc1N=Cc1c(O)n(CCc2ccccc2)c(=O)n(C(C)C)c1=O the results were FLuc counter 0%, ELG1 genotoxic -6%, NPC1 prom act -3%, Rab9 promoter act -1%, SMN2 splice up -3% and ELG1 repair inh 16µM*.
For COc1cccc(-n2c(/C=C/c3ccc(O)c(O)c3)nc3ccccc3c2=O)c1 the results were FLuc counter inconclusive, ELG1 genotoxic 1%, NPC1 prom act -12%, Rab9 promoter act -5% and ELG1 repair inh 8.2µM*.
O=S(=O)(c1ccccc1C(F)(F)F)N1CCN(c2ncnc3sccc23)CC1 was read as ELG1 genotoxic -9% and ELG1 repair inh 16µM*.
NC[C@@H](O)CSP(=O)(O)O was read as SMN2 splice up -15%[9.22 µM].
`C[C@@]12Cc3cnc(-c4ccccc4)nc3C[C@@H]1CC[C@@H]1[C@H]3CC[C@@](C)(O)[C@]3(C)CC[C@@H]12` gave SMN2 splice up 6%[9.22 µM].
CCBr was read as SMN2 splice up 12%.
For C(=NCCN1CCOCC1)=NC1CCCCC1 the results were SMN2 splice up 7%[9.22 µM].
For CC(C)(C)OC(=O)N1CC(O)CC1C(=O)OCC(=O)c1ccc(-c2ccccc2)cc1 (centres undefined) the results were FLuc counter -3%, ELG1 genotoxic -1%, NPC1 prom act -2%, Rab9 promoter act -3%, SMN2 splice up -43% and ELG1 repair inh -11%.
For C[C@@](Br)(C(=O)O)[C@H](Br)C(=O)O the results were SMN2 splice up -12%[9.22 µM].
Screening CC(=O)Nc1ccccc1C(=O)OCC(=O)c1ccccc1Cl returned FLuc counter 9.5µM*, ELG1 genotoxic inconclusive, NPC1 prom act inconclusive, Rab9 promoter act 3.5µM*, SMN2 splice up 17% and ELG1 repair inh inconclusive.
COc1ccc(CN2CCN(C(=O)Cn3c(=O)oc4cc(Cl)ccc43)CC2)c(OC)c1OC was read as FLuc counter 0%, ELG1 genotoxic -7%, NPC1 prom act -4%, Rab9 promoter act -16% and ELG1 repair inh inconclusive.
Screening Cc1cccc(NC(=O)CSc2ccc(-c3ccco3)nn2)c1 returned FLuc counter 27µM*, ELG1 genotoxic -1%, NPC1 prom act 1%, Rab9 promoter act 14%, SMN2 splice up -37% and ELG1 repair inh -14%.
`O=C(c1ccccc1)c1ccc(N=Nc2c(O)[nH]c(=O)[nH]c2=O)cc1` gave FLuc counter 1%, ELG1 genotoxic 12%, NPC1 prom act -9%, Rab9 promoter act inconclusive, SMN2 splice up 3% and ELG1 repair inh 18%.
O=C1NC(=O)C(=Cc2ccc(N3CCN(C(=O)c4ccccc4)CC3)c([N+](=O)[O-])c2)C(=O)N1 was read as FLuc counter 21µM*, ELG1 genotoxic 1%, NPC1 prom act 0%, Rab9 promoter act 2% and ELG1 repair inh -3%.
CC12CC[C@H]3[C@@H](CCC4(O)C[C@H](O)CCC34/C=N/NC(=O)c3ccccc3F)C1(O)CCC2C1=CC(=O)OC1 (some centres undefined) was read as FLuc counter -16%, ELG1 genotoxic -3%, NPC1 prom act 3%, Rab9 promoter act -3% and ELG1 repair inh inconclusive.
CCCCn1c(N)c(C(=O)OCC2CCCO2)c2nc3ccccc3nc21 (centres undefined) was read as FLuc counter inconclusive, ELG1 genotoxic -1%, NPC1 prom act 1%, Rab9 promoter act 10%, SMN2 splice up inconclusive and ELG1 repair inh 9.2µM*.
CCCOC1CCCN(C(=O)CCc2nnc(Cc3cccc(C)c3)o2)C1 (centres undefined) was read as FLuc counter 21µM*, ELG1 genotoxic inconclusive, NPC1 prom act inconclusive, Rab9 promoter act 2.8µM* and ELG1 repair inh inconclusive.
CC(C)(C)c1ccc(C(=O)Nc2ccc(Cl)cc2C(=O)c2ccccc2)cc1 was read as FLuc counter -5% and SMN2 splice up -16%.
For O=C1NC(=O)N(c2cccc(Cl)c2)C(=O)/C1=C\c1ccc(Sc2nc3ccccc3[nH]2)o1 the results were FLuc counter 24µM*, ELG1 genotoxic 0%, NPC1 prom act -2%, Rab9 promoter act -1%, SMN2 splice up 7% and ELG1 repair inh 21%.
For C#CCN1C(=O)S/C(=C\c2ccc(N3CCOCC3)cc2C)C1=O the results were FLuc counter 2.4µM*, ELG1 genotoxic inconclusive, NPC1 prom act inconclusive, Rab9 promoter act 2.8µM*, SMN2 splice up 22% and ELG1 repair inh inconclusive.
Screening Clc1cccc(SC2CCNCC2)n1 returned SMN2 splice up 1%.
COc1ccc(CN2C(=O)NC(=O)/C(=C\c3ccco3)C2=O)cc1 was read as FLuc counter 24µM*, ELG1 genotoxic -1%, NPC1 prom act -9%, Rab9 promoter act -2%, SMN2 splice up 1% and ELG1 repair inh inconclusive.
Screening COc1cc2c(cc1OC)[C@@]13CCN4C=C5CCO[C@H]6CC(=O)N2[C@@H]1C6[C@H]5C[C@H]43 (some centres undefined) returned SMN2 splice up -13%[9.22 µM].

High-throughput results from PubChem BioAssay.
